Test results as given in PubChem BioAssay AID651739 (Broad Institute, 2012).
Hit rate of the full screen: of about 5,600 compounds, about 4,100 (73%) were called active. About 4% were inconclusive and are not listed. So high a share suggests a set chosen from earlier hits. The list is a sample of the results. A number with no mark means an inactive call.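 Rule for the calls: active = mean replicate inhibition above about 95% and at least 55% of replicates individually reaching it (limit read from the data); inconclusive = only one of the two criteria is met; inactive = neither criterion is met.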

Assay: blockers of Trypanosoma cruzi growth in host cells – cell-based, NIH3T3 host, beta-gal parasite, luminescence, cherry-pick, confirmation (AID 651739)
Settings: T. cruzi beta-gal in NIH3T3, GalScreen luminescence, 90 h; at 8.35 µM; active compounds read high

Structure (SMILES)	inhibition
COc1ccc(S(=O)(=O)Nc2ccc3c(c2)C(=O)N([C@@H](C)CO)C[C@H](C)[C@H](CN(C)Cc2ccc(C(F)(F)F)cc2)O3)cc1	104% (active)
C[C@@H]1CCCCO[C@@H](CN(C)S(=O)(=O)c2ccc(Cl)cc2)[C@H](C)CN([C@@H](C)CO)C(=O)c2cc(NC(=O)Cc3ccccc3)ccc2O1	108% (active)
C[C@H]1CN([C@@H](C)CO)S(=O)(=O)c2ccc(C#CC3CCCC3)cc2O[C@H]1CN(C)C(=O)Cc1ccncc1	110% (active)
C[C@@H]1CN([C@@H](C)CO)C(=O)c2cc(NC(=O)Nc3cccc4ccccc34)ccc2O[C@@H](C)CCCCO[C@H]1CN(C)Cc1ccccc1	107% (active)
CN1c2ccc(-c3ccccc3)cc2[C@H]2[C@H](CCN2C(=O)Cc2ccccn2)[C@H]1CO	88.9%
C[C@H](CO)N1C[C@H](C)[C@H](CN(C)S(=O)(=O)c2cccc(F)c2)Oc2ncc(/C=C/c3ccccc3)cc2C1=O	102% (active)
CC(C)NC(=O)Nc1ccc2c(c1)C(=O)N([C@@H](C)CO)C[C@H](C)[C@H](CN(C)S(=O)(=O)c1ccc(Cl)cc1)OCCCC[C@H](C)O2	104% (active)
Cc1ccc(S(=O)(=O)Nc2ccc3c(c2)C(=O)N([C@H](C)CO)C[C@H](C)[C@H](CN(C)Cc2ccc(Cl)c(Cl)c2)O3)cc1	102% (active)
CCCC#Cc1ccc2c(c1)O[C@@H](CN(C)C(=O)c1ccccc1F)[C@H](C)CN([C@H](C)CO)S2(=O)=O	105% (active)
C[C@H]1CN([C@@H](C)CO)C(=O)c2ccccc2-c2ccccc2CO[C@@H]1CN(C)S(=O)(=O)c1ccc(C(F)(F)F)cc1	99.2% (active)
C[C@@H]1CN([C@@H](C)CO)S(=O)(=O)c2ccc(/C=C/c3ccccc3)cc2O[C@H]1CN(C)Cc1ccccc1	98.5% (active)
C[C@H](CO)N1C[C@H](C)[C@@H](CN(C)C(=O)Nc2ccnc(N3CCOCC3)c2)OCc2ccccc2-c2ccccc2C1=O	100% (active)
C[C@@H]1CCCCO[C@@H](CN(C)Cc2ccc(Cl)c(Cl)c2)[C@H](C)CN([C@H](C)CO)C(=O)c2cc(NC(=O)Nc3ccc(F)cc3)ccc2O1	88.5%
C[C@@H]1CCCCO[C@@H](CN(C)Cc2ccc3c(c2)OCO3)[C@@H](C)CN([C@@H](C)CO)C(=O)c2cc(NC(=O)Nc3ccccc3)ccc2O1	110% (active)
C[C@@H]1CN([C@H](C)CO)S(=O)(=O)c2ccc(C#C[C@@H](C)O)cc2O[C@@H]1CN(C)Cc1ccc(-c2ccccc2)cc1	96.5% (active)
OC[C@@H]1[C@H](c2ccc(C#CC3(O)CCCC3)cc2)[C@H]2CN(Cc3cncnc3)CCCCN12	99.2% (active)
CNC[C@H]1OCCCC[C@@H](C)Oc2ccc(NS(C)(=O)=O)cc2C(=O)N([C@H](C)CO)C[C@H]1C	-10.3%
COc1ccc(S(=O)(=O)Nc2ccc3c(c2)C(=O)N([C@H](C)CO)C[C@@H](C)[C@@H](CN(C)CC2CCCCC2)OCCCC[C@@H](C)O3)cc1	91.5%
C[C@@H]1CCCCO[C@@H](CN(C)C(=O)Nc2ccc(F)cc2)[C@H](C)CN([C@H](C)CO)C(=O)c2cc(NC(=O)Nc3cccc4ccccc34)ccc2O1	114% (active)
C/C=C/c1ccc([C@H]2[C@H]3CN(S(=O)(=O)c4ccccc4)CCCCN3[C@H]2CO)cc1	105% (active)
O=C(c1cccc(F)c1)N1CCCCN2[C@H](CO)[C@H](c3ccc(-c4ccncc4)cc3)[C@H]2C1	95.2% (active)
COc1ccc(NC(=O)N(C)C[C@@H]2OCCCC[C@@H](C)Oc3ccc(NS(=O)(=O)c4ccc(Cl)cc4)cc3C(=O)N([C@H](C)CO)C[C@H]2C)cc1	104% (active)
C[C@H](CO)N1C[C@H](C)[C@@H](CN(C)Cc2ccc(C(F)(F)F)cc2)OCCCC[C@H](C)Oc2ccc(NC(=O)C3CCCCC3)cc2C1=O	98.1% (active)

Structure (SMILES)	inhibition
Cc1ccc(S(=O)(=O)N2C[C@@H](O)COC[C@@H]3O[C@H](CC(=O)NCc4ccc(Cl)c(Cl)c4)CC[C@H]32)cc1	103% (active)
CN1C(=O)c2cc(NC(=O)Nc3ccccc3F)ccc2OC[C@H]2O[C@H](CC(=O)NCc3ccc(-c4ccccc4)cc3)CC[C@H]21	108% (active)
C[C@H]1CN([C@@H](C)CO)S(=O)(=O)c2ccc(C3=CCCC3)cc2O[C@@H]1CN(C)Cc1ccccc1	96.5% (active)
CC(C)CC#Cc1ccc2c(c1)O[C@H](CN(C)Cc1ccccc1F)[C@@H](C)CN([C@@H](C)CO)S2(=O)=O	96.7% (active)
C[C@@H]1CN([C@@H](C)CO)S(=O)(=O)c2ccc(-c3ccncc3)cc2O[C@@H]1CN(C)C(=O)Nc1ccc(F)cc1	100% (active)
O=C(C1CCCC1)N1CCCCN2[C@@H](CO)[C@H](c3ccc(-c4cccc(F)c4)cc3)[C@@H]2C1	112% (active)
O=C(Nc1ccccc1)N1CCCCN2[C@H](CO)[C@@H](c3ccc(C#Cc4ccccn4)cc3)[C@H]2C1	90%
C[C@@H]1CN([C@@H](C)CO)C(=O)Cc2cc(NC(=O)C3CCCCC3)ccc2O[C@@H]1CN(C)Cc1ccc(C(=O)Nc2ccccc2N)cc1	103% (active)
C[C@H]1CCCCO[C@H](CN(C)Cc2ccccc2)[C@@H](C)CN([C@@H](C)CO)C(=O)c2cc(NC(=O)NC3CCCCC3)ccc2O1	111% (active)
N#Cc1cccc(-c2ccc([C@H]3[C@H](CO)N4CCCCN(C(=O)Nc5cccc(F)c5)C[C@@H]34)cc2)c1	94.2%
Cc1cccc(-c2ccc([C@@H]3[C@H](CO)N4CCCCN(C(=O)c5ccc6c(c5)OCO6)C[C@@H]34)cc2)c1	105% (active)
C[C@@H]1CN([C@H](C)CO)S(=O)(=O)c2ccc(C#Cc3ccncc3)cc2O[C@@H]1CN(C)S(=O)(=O)c1ccc(F)cc1	70.2%
C[C@@H]1CCCCO[C@H](CN(C)S(=O)(=O)c2ccc(F)cc2)[C@H](C)CN([C@@H](C)CO)C(=O)c2cc(NS(=O)(=O)c3ccccc3)ccc2O1	109% (active)
N#C[C@@H]1[C@@H](c2ccccc2)[C@@H](CO)N1C(=O)Cc1ccccc1	78.3%
CN1C(=O)c2cc(NC(=O)c3cnccn3)ccc2OC[C@@H]2O[C@H](CC(=O)N[C@@H]3CCN(Cc4ccccc4)C3)CC[C@@H]21	99.8% (active)
Cc1ccc(-c2ccc3c(c2)O[C@H](CN(C)C)[C@@H](C)CN([C@H](C)CO)S3(=O)=O)cc1	88%
C[C@@H]1CN([C@@H](C)CO)C(=O)c2cc(NC(=O)Nc3ccc4c(c3)OCO4)ccc2O[C@@H]1CN(C)Cc1ccc(Oc2ccccc2)cc1	101% (active)
O=S(=O)(c1ccccc1)N1CC[C@@H]2[C@H]1c1cc(C#Cc3cccc(F)c3)ccc1N[C@@H]2CO	97.6% (active)
C[C@H](CO)N1C[C@H](C)[C@@H](CN(C)Cc2ccc(-c3ccccc3)cc2)Oc2ccc(NC(=O)CCC(F)(F)F)cc2CC1=O	92.4%
C[C@@H]1CN([C@H](C)CO)C(=O)c2cc(NC(=O)Nc3ccc(F)cc3)ccc2O[C@@H](C)CCCCO[C@@H]1CN(C)CC1CCCCC1	90.7%
C[C@H](CO)N1C[C@H](C)[C@H](CN(C)Cc2ccc(C(F)(F)F)cc2)OCCCC[C@H](C)Oc2ccc(NS(=O)(=O)c3ccc(Cl)cc3)cc2C1=O	91.8%
Cc1ccc(S(=O)(=O)Nc2ccc3c(c2)C(=O)N([C@H](C)CO)C[C@H](C)[C@H](CN(C)C(=O)Nc2ccc(F)cc2)OCCCC[C@H](C)O3)cc1	108% (active)
